{"source": "PubChem BioAssay AID2023", "about": "(NMMLSC, 2009)", "note": "Out of some 320,000 compounds screened, about 1,100 (0.34%) were called active.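 How the source made its calls: active means GFP response vs DMSO above a set limit, about the screen mean plus 3 SD (cut at about 150% in these data); inconclusive means under 70 cell events counted for the yeast strain; inactive means the rest.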 For the sample, actives were picked, then their nearest neighbours and some compounds at random.", "data": [{"assay": "modulators of LAP4-GFP expression in yeast, primary screen, S. cerevisiae, multiplex flow cytometry, MLPCN library (AID 2023)", "settings": "3 h, at 10 µM, stronger effect = higher value, median GFP as percent of DMSO wells", "values": [{"smiles": "COC(=O)c1ccc(-c2noc(CN(Cc3ccccn3)CC3CCCO3)n2)cc1", "note": "(configuration not stated)", "GFP response vs DMSO": "98.4% (inactive)"}, {"smiles": "O=c1[nH]c(SCc2cccc(F)c2)nc2ccccc12", "GFP response vs DMSO": "108% (inactive)"}, {"smiles": "CCc1ccc(N(CC(=O)NCc2cccnc2)S(=O)(=O)c2ccccc2)cc1", "GFP response vs DMSO": "96.7% (inactive)"}, {"smiles": "CN(c1ccccc1)c1ccc(/C=c2\\s/c(=C(/C#N)C(=O)C(C)(C)C)n(Cc3ccco3)c2=O)cc1", "GFP response vs DMSO": "377% (active)"}, {"smiles": "O=C(CSc1ncn[nH]1)Nc1ccc(Br)cc1Br", "GFP response vs DMSO": "93.9% (inactive)"}, {"smiles": "O=C(Nc1ccc(Br)cn1)c1ccc([N+](=O)[O-])o1", "GFP response vs DMSO": "105% (inactive)"}, {"smiles": "CCC(=C/c1sc2ccc3ccccc3c2[n+]1C)/C=C1\\Sc2ccc3ccccc3c2N1C", "GFP response vs DMSO": "283% (active)"}, {"smiles": "COc1ccc(-n2nc(C(=O)NCC(=O)N3CCCCCC3)c3ccccc3c2=O)cc1Cl", "GFP response vs DMSO": "112% (inactive)"}, {"smiles": "CCc1noc(C)c1C(=O)N1CCCSC1=Nc1ccccc1OC", "GFP response vs DMSO": "101% (inactive)"}, {"smiles": "Cc1ccn(-c2cccc(-n3ccc(C)n3)n2)n1", "GFP response vs DMSO": "100% (inactive)"}, {"smiles": "CCOc1ccc(S(=O)(=O)Nc2ccc(OC)nc2)cc1", "GFP response vs DMSO": "98.1% (inactive)"}, {"smiles": "O=C(c1ccc(N2CCOCC2)c([N+](=O)[O-])c1)N1CCN(c2ccccc2F)CC1", "GFP response vs DMSO": "96% (inactive)"}, {"smiles": "O=c1[nH]c(CCl)nc2cc(-c3ccc(Cl)cc3)sc12", "GFP response vs DMSO": "163% (active)"}, {"smiles": "CCCc1[nH]nc2c1C(c1ccc(OC(=O)c3ccco3)cc1)C(C#N)=C(N)O2", "note": "(configuration not stated)", "GFP response vs DMSO": "93.3% (inactive)"}, {"smiles": "CC1=C/C(=N\\OS(=O)(=O)c2ccccc2)C=CC1=O", "GFP response vs DMSO": "257% (active)"}, {"smiles": "O=[N+]([O-])c1ccc(S(=O)(=O)Nc2cccc(-c3ccc(N4CCCC4)nn3)c2)cc1", "GFP response vs DMSO": "100% (inactive)"}, {"smiles": "CCOC(=O)/C=c1\\s/c(=C\\c2ccc(C#N)cc2)c(=O)n1CC(=O)Nc1cccc(C)c1C", "GFP response vs DMSO": "96.9% (inactive)"}, {"smiles": "CCc1ccc(C2C(C#N)=C(N)Oc3n[nH]c(CC(=O)OC)c32)cc1", "note": "(configuration not stated)", "GFP response vs DMSO": "99.1% (inactive)"}, {"smiles": "Cc1ccc(NC(=O)Cn2c(=O)n(CCC(=O)NC3CCN(Cc4ccccc4)CC3)c(=O)c3ccccc32)cc1", "GFP response vs DMSO": "94.3% (inactive)"}, {"smiles": "COc1ccc(C(=O)NC(=S)NNC(=O)CCc2ccccc2)cc1", "GFP response vs DMSO": "195% (active)"}, {"smiles": "O=C(Nc1nnc(-c2ccccc2)o1)c1cc(-c2cccs2)nc2ccccc12", "GFP response vs DMSO": "112% (inactive)"}, {"smiles": "O=[N+]([O-])c1ccc(F)cc1Oc1nc(-c2cccnc2)nc2ccccc12", "GFP response vs DMSO": "100% (inactive)"}, {"smiles": "COC(=O)c1ccc(/C=C2/C(=O)Oc3ccccc32)cc1", "GFP response vs DMSO": "93.2% (inactive)"}, {"smiles": "CC(=O)Nc1ccc(Nc2nc3c(S(=O)(=O)c4ccc(C)c(C)c4)nnn3c3ccccc23)cc1", "GFP response vs DMSO": "89.9% (inactive)"}, {"smiles": "COc1cccc(NC(=O)C2CCCN(c3ncnc4c3nc3n4CCCCC3)C2)c1", "note": "(configuration not stated)", "GFP response vs DMSO": "94.5% (inactive)"}, {"smiles": "COc1ccc(C2(c3ccc(OC)cc3)NC(=O)N(CC(=O)Nc3cc(C)on3)C2=O)cc1", "GFP response vs DMSO": "92.2% (inactive)"}, {"smiles": "CC(C)(C)OC(=O)C[C@@H]1C/C=C\\C[C@@H](CC(=O)N[C@H](CO)Cc2ccccc2)C(=O)NC[C@@H](c2ccccc2)OC1=O", "GFP response vs DMSO": "83% (inactive)"}, {"smiles": "O=C(NCCc1ccccc1Cl)C1CCC(=O)N(CCCc2ccccc2)C1", "note": "(configuration not stated)", "GFP response vs DMSO": "87.4% (inactive)"}, {"smiles": "COC(=O)N/N=C/c1cn(CCCOc2ccc(C)cc2)c2ccccc12", "GFP response vs DMSO": "89.7% (inactive)"}, {"smiles": "CC(C)C(=O)Nc1c2c(nn1-c1ccccc1)CSC2", "GFP response vs DMSO": "104% (inactive)"}, {"smiles": "O=C1CCN(CCCc2ccccc2)CCN1CCO", "GFP response vs DMSO": "109% (inactive)"}, {"smiles": "COc1ccc(N(CC(=O)NCC2CCCO2)C(=O)CCC(=O)Nc2nccs2)c(OC)c1", "note": "(configuration not stated)", "GFP response vs DMSO": "91.8% (inactive)"}, {"smiles": "C/C(N)=C(\\C#N)C(=O)NCCc1ccccn1", "GFP response vs DMSO": "87.1% (inactive)"}, {"smiles": "O=C(Nc1nccs1)c1cc(S(=O)(=O)N2CCOCC2)c(Cl)cc1Cl", "GFP response vs DMSO": "89.4% (inactive)"}, {"smiles": "CCn1c(/C=C/c2ccc([N+](=O)[O-])o2)nc2ccccc2c1=O", "GFP response vs DMSO": "358% (active)"}, {"smiles": "Cc1cccc([C@@H]2[C@@H]3C(=O)N(Cc4ccccc4)C(=O)[C@@H]3[C@]3(C)C(=O)N(c4ccc(Br)cc4)C(=O)N23)c1", "GFP response vs DMSO": "98.8% (inactive)"}, {"smiles": "COc1ccccc1N(CCOc1ccccc1)S(=O)(=O)c1ccccc1", "GFP response vs DMSO": "103% (inactive)"}, {"smiles": "O=C(Nc1cccnc1)c1ccc(Cl)c([N+](=O)[O-])c1", "GFP response vs DMSO": "119% (inactive)"}, {"smiles": "CCn1c(SCC(=O)Nc2ccc(OC)c(OC)c2)nnc1-c1c[nH]c2ccccc12", "GFP response vs DMSO": "98.2% (inactive)"}, {"smiles": "CCCCNc1c(-c2cccc(Sc3ccc(OC)cc3)c2)nc2ccccn12", "GFP response vs DMSO": "151% (active)"}, {"smiles": "O=C(O)CCn1c(Cc2ccccc2)nc2ccccc21", "GFP response vs DMSO": "88.9% (inactive)"}, {"smiles": "C/C(=N\\NS(=O)(=O)c1ccc(Cl)cc1)c1ccc(NC(=O)c2ccco2)cc1", "GFP response vs DMSO": "94.4% (inactive)"}, {"smiles": "Cc1ccc2nsnc2c1NC(=O)c1ccccc1[N+](=O)[O-]", "GFP response vs DMSO": "93.2% (inactive)"}, {"smiles": "COc1ccc(OCc2cc(C(=O)N3CCCC3)no2)c2ccccc12", "GFP response vs DMSO": "85.3% (inactive)"}, {"smiles": "Nc1ccccc1SC(C[N+](=O)[O-])c1ccccc1", "note": "(configuration not stated)", "GFP response vs DMSO": "209% (active)"}, {"smiles": "O=C(Cc1ccccc1)NC(=S)Nc1ccc(N2CCCCC2)cc1", "GFP response vs DMSO": "111% (inactive)"}, {"smiles": "CCOC(=O)c1ccccc1NC(=S)N1CCC(C(N)=O)CC1", "GFP response vs DMSO": "111% (inactive)"}, {"smiles": "O=C(COc1cccnc1[N+](=O)[O-])Nc1ccc(Cl)cc1F", "GFP response vs DMSO": "178% (active)"}, {"smiles": "CC1=NNC(=O)C1Cc1c(Cl)cccc1Cl", "note": "(configuration not stated)", "GFP response vs DMSO": "98.6% (inactive)"}, {"smiles": "Cc1ccc2nc(SC(C)C(=O)NCc3ccco3)[nH]c2c1", "note": "(configuration not stated)", "GFP response vs DMSO": "111% (inactive)"}, {"smiles": "CCOc1ccc(C(c2c(C)[nH][nH]c2=O)c2c(C)[nH][nH]c2=O)cc1OCC", "GFP response vs DMSO": "128% (inactive)"}, {"smiles": "Fc1ccc(/C=N/Nc2nc(-c3cccnc3)nc3ccccc23)cc1", "GFP response vs DMSO": "165% (active)"}, {"smiles": "Oc1c(CN2CCN(c3ccc(F)cc3)CC2)cc(Cl)c2cccnc12", "GFP response vs DMSO": "203% (active)"}, {"smiles": "CCOc1ccc(CCNC(=O)CN2C(=O)NC3(CCc4ccccc43)C2=O)cc1OCC", "note": "(configuration not stated)", "GFP response vs DMSO": "98.4% (inactive)"}, {"smiles": "Cc1cccnc1NC(=O)c1cccc(S(=O)(=O)N2CCN(c3ccc(F)cc3)CC2)c1", "GFP response vs DMSO": "87.3% (inactive)"}, {"smiles": "COC(=O)Nc1ccc(S(=O)(=O)N2CCN(CCN3C(=O)C4C5C=CC(C5)C4C3=O)CC2)cc1", "note": "(configuration not stated)", "GFP response vs DMSO": "95.9% (inactive)"}, {"smiles": "C#CCOCCOCCOCCNc1nc(N2CCN(C(=O)CCCCCCCCCCNC(=O)Cn3cc(CCCCCN)nn3)CC2)nc(N2CCN(C(=O)CCCCCCCCCCNC(=O)[C@H](CO)n3cc(CCCSC)nn3)CC2)n1", "GFP response vs DMSO": "118% (inactive)"}]}]}
